# Laboratory results from PubChem BioAssay (NCI).
# Compounds without any hit were thinned out: in the full panel of roughly 83,000, 20% have a hit.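 Cells were grown in 96-well plates and exposed to the test compound at a single concentration for 48 hours; results are reported as percent growth, with values below 10 considered active.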 Unmarked numbers belong to inactive results. Active and inactive are the calls of the source.
# Tests used:
# Assay in all cases: NCI-60 one-dose screen, 48 h (100 = growth as untreated, 0 = no growth, -100 = all killed)
# Conditions in all cases: 10 µM unless noted
# SR leukemia = test system: SR leukemia
# RPMI-8226 leukemia = test system: RPMI-8226 leukemia
# OVCAR-8 ovarian = test system: OVCAR-8 ovarian
# OVCAR-5 ovarian = test system: OVCAR-5 ovarian
# OVCAR-4 ovarian = test system: OVCAR-4 ovarian
# SK-OV-3 ovarian = test system: SK-OV-3 ovarian
# IGROV1 ovarian = test system: IGROV1 ovarian
# OVCAR-3 ovarian = test system: OVCAR-3 ovarian
# HS 578T breast = test system: HS 578T breast
# NCI/ADR-RES ovarian = test system: NCI/ADR-RES ovarian
Structure (SMILES),growth (SR leukemia),growth (RPMI-8226 leukemia),growth (OVCAR-8 ovarian),growth (OVCAR-5 ovarian),growth (OVCAR-4 ovarian),growth (SK-OV-3 ovarian),growth (IGROV1 ovarian),growth (OVCAR-3 ovarian),growth (HS 578T breast),growth (NCI/ADR-RES ovarian)
Nc1nc2c(c3cnccc13)C(c1cccc(Cl)c1)Cc1cnccc1-2 (stereo not given),19.5%,8.24% (active),29.3%,40.4%,32.1%,32%,35.9%,10.1%,38.9%,6.79% (active)
CCC(C)C1NC(=O)C(CCCCN)NC(=O)C(CCCCN)NC(=O)C(CC(C)C)NC(=O)C(CCCCN)NC(=O)C(C(C)CC)NC(=O)C(C(C)C)NC(=O)C(C(C)CC)NC(=O)C(CCCCN)NC(=O)C(CCCCN)NC(=O)C(C)NC(=O)C(CCCCN)NC(=O)C(CC(C)C)NC1=O (stereo not given),2.93% (active),-17.4% (active),12.4%,67.3%,23.2%,26.1%,24.4%,10.6%,53%,58.7%
CC(=O)N1CCN(CCNC(=O)n2cc(-c3ccncc3)c(-c3ccc(O)c(Cl)c3)n2)CC1,85%,102%,106%,114%,127%,104%,127%,112%,139%,107%
COc1ccc(CNCCCN2C(=O)c3ccc4c5c(ccc(c35)C2=O)C(=O)N(CCCNCc2ccc(OC)c(OC)c2OC)C4=O)c(OC)c1OC,-55.4% (active),-42.3% (active),-51.1% (active),-55.4% (active),-97.3% (active),-77.4% (active),-79.6% (active),-91.8% (active),-38.2% (active),-36.5% (active)
COc1cc2ncnc(-n3ncc4cc(NC(=O)Nc5ccc(Cl)c(Cl)c5)ccc43)c2cc1OC,9.64% (active),-0.257% (active),2.71% (active),-33.1% (active),-32.3% (active),-24.9% (active),-58.3% (active),-65.5% (active),-5% (active),-30.7% (active)
COc1cc(-c2cc3cnccc3c3nc(N)c4ccncc4c23)cc(OC)c1OC,17%,8.28% (active),41.4%,68.7%,73.5%,57.5%,15%,48.8%,10.1%,30.7%
Nc1ncn([C@@H]2O[C@H](CO)[C@@H](O)C2(F)F)c(=O)n1,15%,39.2%,49.8%,87%,94.9%,71.1%,56.8%,70.6%,90.4%,42.1%
N=C(N)c1ccc(-c2ccc(-c3cc(Cl)cc(Cl)c3)s2)cc1,-16.6% (active),-48.9% (active),-12.5% (active),-78.3% (active),-66.1% (active),-78.6% (active),-73.8% (active),-83.4% (active),-46.8% (active),-47.4% (active)
CCCCCCCCCCCCOC(=O)/C=C\C(=O)NC(N)=O,3.65% (active),4% (active),70.6%,108%,86%,97.8%,73%,92.4%,86%,88.4%
O=C(Nc1ccc(-n2cc(-c3ccncc3)c(-c3ccc(Cl)c(O)c3)n2)cc1)c1ccc(Cl)c(Cl)c1,5.94% (active),-25.9% (active),38.5%,56.5%,47.4%,34.1%,67.4%,61.3%,-35.1% (active),51.6%
CCN(CC)C(=O)C1(C)CCCC2(C)c3cc(OC(C)=O)ccc3CCC12 (stereo not given),62.8%,58.8%,86.4%,96.9%,71.2%,94.1%,79.9%,88.8%,84.1%,85.8%
CC1=C(C)C(=O)C(C(C)C2=C(C)C(=O)C(C)=C(C)C2=O)=C(C)C1=O,56%,50.5%,99.1%,44%,104%,98.1%,2.57% (active),150%,77.9%,91.9%
COc1ccc(OC)c(Cn2cc3c(c2)-c2oncc2CC3)c1,22.7%,42.5%,55.5%,58.1%,69.1%,11.6%,31.2%,-4.75% (active),19.2%,1.37% (active)
CCCC(C)c1cc(Cc2cc(Cl)cc(Cl)c2O)c(O)c(Cc2cc(Cl)cc(Cl)c2O)c1 (stereo not given),5.98% (active),-2.65% (active),15%,33.8%,22%,14.6%,28.1%,16.2%,1.09% (active),2.52% (active)
